Compounds without any hit were thinned out: in the full panel of roughly 83,000, 20% have a hit.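 96-well plates, one dose, 48 hours. Percent growth reported; active if below 10.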 Active and inactive are the calls of the source.

The subject of this test is OVCAR-3 ovarian. Briefly: NCI-60 one-dose screen, 48 h (100 = growth as untreated, 0 = no growth, -100 = all killed). Particulars: 10 µM unless noted.
For `Cn1nc(C(F)(F)F)cc1-c1cc(Cl)c(OCc2ccc(Cl)cc2)c(-c2ccc(Cl)c(C(F)(F)F)c2)c1O`, the growth was 7.63% (active).
Regarding `CC(=O)O[C@H]1[C@H](CC#CC#CC[C@@H]2C[C@]3(C)[C@H]4CC=C5[C@H]6[C@@H](C)[C@H](C)CC[C@]6(C(=O)NCCN(CCN)CCN)CC[C@@]5(C)[C@]4(C)CC[C@H]3C(C)(C)[C@H]2OC(C)=O)C[C@]2(C)[C@H]3CC=C4[C@H]5[C@@H](C)[C@H](C)CC[C@]5(C(=O)NCCN(CCN)CCN)CC[C@@]4(C)[C@]3(C)CC[C@H]2C1(C)C`, the growth is 89% (inactive).
In the case of `CC(=O)c1ccc(Nc2nc(Cl)nc(Oc3c(Cl)cccc3Cl)n2)cc1`, the growth was 90.9% (inactive).
The value for `Oc1[nH]c2ccccc2c1/C=c1/ccc2c(c1)N=C(c1ccc(C(F)(F)F)cc1)N=2` was 25.8% (inactive); that for `Brc1cccc(-n2ncc3c(Nc4ccc(-c5nnc(-c6ccccc6)o5)cc4)ncnc32)c1` was 99.6% (inactive).
Turning to `CCNC(=S)N(Cc1ccccc1)Cc1ccccc1`, the growth is 123% (inactive).
The value for `COc1cccc(CC(C)=C(c2ccc(OCCCN(C)C)cc2)c2ccc(OCCCN(C)C)cc2)c1` was -89.9% (active).
The value for `N[C@@H](CO)C(=O)O` was 98.4% (inactive); that for `O=C(c1ccc(C(F)(F)F)c(Cl)c1)N(Cc1ccc(Cl)cc1)c1ccc(-c2cc(C(F)(F)F)[nH]n2)c(O)c1` was 6.9% (active).
The value for `c1ccc(C(Nc2ccccn2)(c2ccccc2)c2ccccc2)cc1` was 82% (inactive); that for `CC[C@H](Nc1nc(N)nc(N)c1Cl)c1nc2cccc(NCc3ccc(C(=O)NO)cc3)c2c(=O)n1-c1ccccc1` was -22.1% (active).
